In PubChem BioAssay AID624117 (National Center for Advancing Translational Sciences (NCATS), 2012):
Inconclusive results are not listed. Entries that show only a call come without a potency. The source made the active and inactive calls. The call rests on the fitted dose curve; in most records, active means well fitted curve in the direction sought with a large enough effect; inconclusive means small, poorly fitted or top-dose-only effect, or another doubt; inactive means no such curve, though single readings can be large or run the other way.

assay: qHTS Assay for Rab9 Promoter Activators: Hit Validation Using Renilla Luciferase Read-Out; conditions: Huh7 NPC1 promoter Renilla luciferase reporter, 24 h; series mostly up to 76.9 µM
Procedure, shortened: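 Hit validation in Huh7 NPC promoter-luciferase reporter line: compound treatment 24 h at 37 deg C, then luminescence measured after 10 min room-temperature incubation with […] reagent.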
Potency means the concentration at half of the fitted maximal effect.

SMILES	Potency
C=CCn1c(C)nnc1SCC(=O)Nc1nccs1	inactive
Cc1ccc(S(=O)(=O)/N=C2\C=C(Nc3cccc(C(=O)O)c3)C(=O)c3ccccc32)cc1	inactive
Cc1noc(/C=C/N(C)C)c1S(=O)(=O)N1CCCC(C(=O)N2CCCCC2)C1 (stereo not drawn)	inactive
CC(C)C1(CCNC(=O)c2cccs2)CCOC(C)(C)C1 (stereo not drawn)	inactive
COc1ccc(/C=C\c2onc(C)c2S(=O)(=O)N2CCC(C(=O)NCCC(C)C)CC2)cc1	inactive
S=C1NCN(CCc2ccccc2)CN1Cc1ccccc1	inactive
NC(=O)C(=O)NN=C1C2CC3CC(C2)CC1C3	inactive
O=C(CSc1nnc(Cc2cc(=O)[nH]c(=O)[nH]2)n1-c1ccc(Cl)cc1)NC1CCCC1	inactive
Cc1ccc(C(=O)c2cn[nH]c2-c2ccccc2O)cc1	inactive
Nc1c(N(CCO)C(=O)/C=C/c2ccco2)c(=O)[nH]c(=O)n1Cc1ccccc1	inactive
O=C(NC1CCCC1)C(c1ccc(F)cc1)N(C(=O)c1csnn1)c1ccccc1 (stereo not drawn)	inactive
COC(=O)c1cn(NC(=O)C2CCCCC2)c(=O)c2ccccc12	inactive
CCOC(=O)CSc1nc2cc3c(cc2cc1C#N)OCO3	inactive
CC(Sc1ncnc2c1cnn2-c1ccccc1)C(=O)Nc1ccc(N2CCOCC2)cc1 (stereo not drawn)	inactive
CCOC(=O)c1ccc(-c2nnc(-c3ccc(Cl)cc3Cl)o2)cc1	inactive
COc1ccccc1C(=O)Nc1nnc(SCC(=O)NC2CCCC2)s1	inactive
Cc1nc(-c2ccc(S(=O)(=O)Oc3ccc(Cl)cc3Cl)s2)cs1	inactive
O=C(CSc1nnc(-c2csc3c2CCCC3)o1)Nc1ccccc1	inactive
Cc1csc(NC(=O)CSc2nnc(-c3ccncc3)o2)n1	inactive

SMILES	Potency
Cc1ccc(S(=O)(=O)/N=C(/Nc2ccccn2)c2ccc(Cl)cc2)cc1	20.7 µM (active)
CCCNC(=O)C1CCN(S(=O)(=O)c2ccc3[nH]c(=O)ccc3c2)CC1	inactive
Cn1c(CCN2CCN(c3ccccc3)CC2)nc2cc(NC(=O)c3ccco3)ccc21	inactive
Cn1c(SCc2ccccc2)nnc1-c1cnccn1	inactive
O=C(CCCN1C(=O)C(c2ccccc2)Oc2cccnc21)Nc1ccccc1Cl (stereo not drawn)	inactive
O=C(Nc1ccc(-c2nc3cccnc3s2)cc1)c1ccc(Cl)nc1	inactive
Cc1ccc(C(=O)Nc2nnc(S(=O)(=O)N3CCOCC3)s2)cc1	inactive
O=CN1CCN(C(=O)c2ccccc2Cl)CC1	inactive
COC(=O)CSc1nc2cc3c(cc2cc1C#N)OCO3	inactive
CC(C)(C)C(=O)N/C(N)=N/c1nc2ccccc2o1	inactive
CCC(C)(C)NC(=O)C(c1ccc(OC)cc1)N(Cc1cccs1)C(=O)CCC(=O)Nc1cc(C)on1 (stereo not drawn)	inactive
COc1ccc(NC(=O)Nc2ccc(Cc3ccncc3)cc2)cc1OC	inactive
O=C(CCc1cccc(Cl)c1)NC1CCCN(Cc2ccccc2F)C1 (stereo not drawn)	inactive
O=C(CSc1nnc(-c2ccc([N+](=O)[O-])cc2)o1)Nc1ccccn1	inactive
Cc1ccc(C)c(Nc2cc(C)nc3ncnn23)c1	inactive
Cc1cccc(C)c1NC(=O)Nc1cccs1	inactive
O=S(=O)(c1cccs1)N1CCN(c2ncccn2)CC1	inactive
CC(=O)c1c(C)[nH]c(C(=O)Nc2cccc(S(=O)(=O)N(C)C)c2)c1C	26 µM (active)
COc1ccc(NC(=S)NNC(=O)c2cccs2)cc1	inactive
